Hits are enriched below; roughly 7.2% of the tested compounds scored in any of these assays.
RE007 growth inh = less growth of the S. pombe RE007 Vpr strain; S. pombe RE007 Vpr strain, BacTiter-Glo ATP luminescence, 24 h; Potency, µM (series often up to 92.2 µM), for inactives: at the highest dose activity change, negative = less growth, hits mostly inhibitors; 360,000 tested, 0.21% active; active = well fitted falling curve with a large enough effect; inconclusive = small, poorly fitted or top-dose-only effect; inactive = no such curve, though single readings can be large or run the other way; note: nearly all actives have a fitted effect of over 50% in size
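Fission yeast RE007 carrying one integrated HIV-1 vpr copy, seeded at OD 0.01 in PMG+AL medium with 23 nL pinned compound. Grown 24 h at 30 degrees; viability read by BacTiter-Glo luminescence after 5 min.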
FMDV antiviral = blocks foot and mouth disease virus; 410,000 tested, 1.2% active; Potency, µM (titrated, usually from 57.9 µM), for inactives: at the top dose activity change, negative = inhibition, usual class: inhibitors; AID 1159524; FMDV antiviral cell-based qHTS; calls by dose curve; tested in HEK293T cells; note: read-out not given here; nearly all actives have a fitted effect of over 45% in size
Sm TGR inh = inhibitors of Schistosoma mansoni thioredoxin glutathione reductase; Potency, µM (highest dose often 114 µM), for the others: top-dose activity change, negative = inhibition, most hits filed as inhibitors; 360,000 tested, 3% active; Q962Y6; purified TGR, DTNB reduction, TNB absorbance 405 nm; AID 485364; note: nearly all actives have a fitted effect of over 60% in size
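Kinetic colorimetric format: TGR-catalysed, NADPH-driven DTNB reduction monitored via TNB absorbance. Enzyme dispensed at 20 nM; compound exposure 15 min at room temperature before reaction start.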
HCV inhibitor = inhibitors of hepatitis C virus infection. 340,000 tested, 3.4% active. Potency, µM (highest dose often 41.8 µM), for the others: at the highest dose activity change, negative = inhibition, hits mostly inhibitors. AID 651820. Huh7.5.1 HCVcc-Cre infection, luciferase reporter, 44 h
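1,000 cells/well; 4 h culture; + compound; + HCVcc-Cre (~0.5 moi); 44 h; luciferase substrate, RT 15 min; read 15 sec.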
LASV entry inh = Lassa virus entry inhibition | Lassa virus pseudotype entry inhibition, cell reporter | AID 540256 | Potency, µM (titrated, usually from 37.9 µM), for the others: top-dose activity change, negative = inhibition, usual class: inhibitors | 300,000 tested, 1.2% active; calls by dose curve; tested in HEK293 cells; note: nearly all actives have a fitted effect of over 50% in size
Marburg entry inh = blocks Marburg virus binding to or entry into cells; Potency, µM (highest dose often 37.8 µM), inactives show at the top dose activity change, negative = inhibition, hits mostly inhibitors; Marburg virus pseudotyped entry inhibition, cell reporter; AID 540276; 300,000 tested, 1.8% active; calls by dose curve; tested in HEK293 cells
Numbers without * were called inactive; ? = inconclusive; . = not tested or not shown; [ ] = remark or other dose. Unless noted, calls come from the whole dose curve; as a rule, active = well fitted curve in the direction sought with a large enough effect; inconclusive = small, poorly fitted or top-dose-only effect, or another doubt; inactive = no such curve, though single readings can be large; an effect the other way counts as inactive or inconclusive. % is set by controls: 0 for no effect and ±100 for the full control effect; potency is the fitted concentration of half-maximal effect.

SMILES	RE007 growth inh	FMDV antiviral	Sm TGR inh	HCV inhibitor	LASV entry inh	Marburg entry inh
CCCCc1nc(Cl)c(CO)n1Cc1ccc(-c2ccccc2-c2nnn[nH]2)cc1	0%	-16%	.	-10%	.	.
Cn1c(SCC2CCCO2)nnc1C1CCN(Cc2ccc(-c3cccc(Cl)c3)o2)CC1 (stereo unspecified)	.	-10%	.	.	.	.
O=C(NCC#CCOCc1ccccc1)c1ccccc1	2%	1%	7.1µM*	?	-4%	26%
CCC(=O)c1cn(CC(=O)Nc2ccccc2F)c2ccccc12	3%	-16%	7%	-27%	-1%	-1%
CC(C)Cc1ccc(C(C)/C=C2/CCC(CN3CCCCC3)C2=O)cc1 (stereo unspecified)	?	40µM*	.	?	?	?
COc1cc(OC)c(C2CC(=O)N3CN(c4ccc(C)cc4)CSC3=C2C#N)cc1OC (stereo unspecified)	-6%	25%	8.9µM*	-6%	19%	3%
COc1ccc(/C=C2/Sc3ccc(C(=O)NCCCN4CCOCC4)cc3NC2=O)cc1OC	-8%	-27%	-5%	7.9µM*	-9%	?
Nc1c(N=Nc2ccc(-c3ccc(N=Nc4cc(S(=O)(=O)O)c5ccccc5c4N)cc3)cc2)cc(S(=O)(=O)O)c2ccccc12	.	.	.	.	?	14µM*
CN1C(=O)C(Cl)(Cl)C(=O)c2ccccc21	-8%	28µM*	0%	1%	-22%	?
Cc1ccc(CNc2ncnc3sc(C(=O)N4CCC(N5CCCC(O)C5)CC4)c(C)c23)o1 (stereo unspecified)	.	-2%	.	.	.	.
CCOC(=O)CN1C(=O)[C@]2(OCCC=C[C@@H]2C)c2cc(OC)ccc21	.	.	.	.	.	13%[14.2 µM]
Cc1ccc2c(CN3CCCCC3CCO)cc(=O)oc2c1 (stereo unspecified)	18%	1%	25µM*	-12%	.	.
O=C1CN(C(=O)c2ccc(S(=O)(=O)N3CCCCC3)cc2)C(c2ccc(F)cc2)c2cc(F)ccc2N1 (stereo unspecified)	.	-2%	2%	.	-9%[46.1 µM]	?
C[n+]1cccc2c(Br)ccc([O-])c21	-20%	-20%	45µM*	8%	?	7%[46.1 µM]
CCCCN(CC)C(=O)Nc1ccc2c(c1)N(C)C(=O)c1ccccc1S2	.	-21%	0%	.	?	?
CN(C)S(=O)(=O)c1ccc(NC(=O)/C=C/c2ccccc2Cl)cc1	-17%	14%	-8%	8.9µM*	-20%	?
c1cncc(-c2nnc(-c3cccnc3)nn2)c1	22µM*	?	-2%	?	?	?
COc1ccc(Br)cc1CNCc1c(C(=O)O)c(C)n(Cc2ccccc2C)c1C	.	1%	-11%	.	-2%[46.1 µM]	-20%[46.1 µM]
COc1cccc([C@H]2Oc3ccc(OC)cc3/C(=N\O[C@H](C)c3cn([C@H](CO)Cc4ccccc4)nn3)[C@@H]2O)c1	.	.	.	.	.	5%[14.2 µM]
C[C@]12C[C@@](C)(C=C1C=Cc1ccccc1)C(=O)C[C@H]2c1ccccc1	.	.	.	.	.	3%[14.2 µM]
CCC(C)C(=O)OC1C2CC3=C4CC(=O)OC(c5ccoc5)[C@]4(C)CCC3[C@@](C)(C2=O)C(CC(=O)OC)C1(C)C (stereo partly specified)	.	-3%	.	.	.	.
CSc1cccc(NC(=O)C(C)C)c1	-23%	-15%	.	-6%	19%	1%
COc1ccc2[nH]c(C(=O)c3ccccc3)cc2c1	.	50%	.	.	.	.
Cc1cc(N2CCN(C(C(=O)NC3CCCC3)C(C)(C)C)CC2)c2ccccc2n1 (stereo unspecified)	?	-8%	.	.	.	.
CCOc1ccc(-c2nonc2NC(=O)c2oc3ccc(Cl)cc3c2C)cc1	.	-6%	9%	.	3%[46.1 µM]	-14%[46.1 µM]
O=C1CCCN1CCCNC(=S)Nc1ccc(Br)cc1Cl	1%	47%	14µM*	-4%	.	.
Fc1ccc(-[n+]2nc(Nc3ccccc3)sc2-c2c3ccccc3cc3ccccc23)cc1	-10%	40µM*	-1%	-8%[8.37 µM]	.	.

Source: PubChem
